# Compounds without any hit were thinned out: in the full panel of roughly 83,000, 20% have a hit.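 A percent growth of 40 corresponds to 60% growth inhibition; 0 means no net growth; -100 means all cells died. Active threshold: below 10.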 Active and inactive are the calls of the source.
# Tested on: HL-60(TB) leukemia
# Assay: NCI-60 one-dose screen, 48 h (100 = growth as untreated, 0 = no growth, -100 = all killed)
# Settings: 10 µM unless noted
row,SMILES,growth
1,Cc1ccc(CSC2=C(Cl)CN(c3ccc(Cl)cc3)C2=O)cc1,110% (inactive)
2,c1ccc(C(c2nc3ncncc3[nH]2)N2CSc3nc4ncncc4n3C2)cc1 (stereo not given),39.8% (inactive)
3,Oc1ccc(CSc2nnc(-c3ccccc3)o2)c2cccnc12,7.7% (active)
4,COc1cc(OC)c(S(N)(=O)=O)cc1C(=O)/C=C/c1ccc(Cl)cc1,-9% (active)
5,CCCC/C(=C\c1ccc(O)c(O)c1)C(=O)NC(Cc1ccccc1)C(=O)C(=O)NCCc1ccc(OC)cc1 (stereo not given),92.5% (inactive)
6,C#CCOc1cccc(-c2nc(N)nc(Nc3ccccc3SSc3ccccc3Nc3nc(N)nc(-c4cccc(OCC#C)c4)n3)n2)c1,23.7% (inactive)
7,O=c1[nH]c2ccccc2cc1CSc1ccccc1Nc1nccc(-c2ccc(C(F)(F)F)cc2)n1,90% (inactive)
8,COc1ccc(C(=O)c2c(N)c(C#N)cn2-c2ccccc2OC)cc1,-7.7% (active)
9,C#C[C@]1(O)CC[C@H]2[C@@H]3CC=C4c5sc(-c6ccccn6)nc5CC[C@]4(C)[C@H]3CC[C@@]21C,41.4% (inactive)
10,Nn1c(N/N=C/c2nc3ccccc3s2)n[nH]c1=S,136% (inactive)
11,O=S(=O)(NCCCNc1nccc(-c2[nH]c(-c3ccccc3)nc2-c2ccc(F)c(O)c2)n1)c1cccc(F)c1,95.7% (inactive)
12,NCCNC(=O)c1cccc(COc2ccccc2NC(=O)c2cc(Cl)c(Cl)[nH]2)c1,88.9% (inactive)
13,CC(=O)c1cc(C(=O)N2c3ccccc3Sc3ccccc32)n2c1ccc1ccccc12,14% (inactive)
14,COc1cccc(/C=C(/C)c2ccc3cccc(OC)c3[o+]2)c1O,99.7% (inactive)
15,C#C[C@]1(O)CC[C@H]2[C@@H]3CC=C4c5sc(-c6ccc(OC)cc6)nc5CC[C@]4(C)[C@H]3CC[C@@]21C,21.1% (inactive)
16,CN(C)S(=O)(=O)c1oc(-c2ccccc2)nc1C#N,13.8% (inactive)
17,COc1ccc2c(c1)C=CC1(O2)Oc2ccc(OC)cc2C=C1C (stereo not given),-3.1% (active)
18,COc1cccc(O)c1/C=C(/C)c1ccc2c(OC)cccc2[o+]1,120% (inactive)
19,CCOC(=O)c1c(Nc2ccccc2)nn2c(-c3ccc(Br)cc3)ccnc12,90.6% (inactive)
20,CCCC(=O)NC(c1cccnc1)c1cc(C(C)(C)C)c2cccnc2c1O (stereo not given),-13.7% (active)

row,SMILES,growth
1,O=C1Nc2cc(OC(F)(F)F)ccc2Oc2ccc(-c3ccnc(N4CC[C@H](O)C4)c3)cc21,-23.6% (active)
2,C#Cc1nc(C2=C(C)C(=O)/C(=N/OC(C)=O)C2)cs1,20.4% (inactive)
3,NC(N)=Nc1ccc(Oc2cccc(Nc3ccc(Cl)cc3)c2)cn1,-69.4% (active)
4,CN(C)c1ccc(/C=N/Nc2nc(N/N=C/c3ccc(N(C)C)cc3)nc(N3CCOCC3)n2)cc1,96.7% (inactive)
5,Cc1c(Nc2nnc(SCC(=O)Nc3sc4c(c3C#N)CCCC4)s2)c(=O)n(-c2ccccc2)n1C,108% (inactive)
6,C=CC(=O)N1CCC=C(c2cc3c(N[C@H](C)c4ccccc4)ncnc3[nH]2)C1,72.4% (inactive)
7,CCNC(=NCCCN(C)C)N/C(N)=N/c1nc2ccccc2s1,90.9% (inactive)
8,COc1cc2oc(-c3cccc(NC(=O)c4cccc([N+](=O)[O-])c4)c3)cc(=O)c2c(OC)c1OC,68.9% (inactive)
9,Cc1ccccc1Nc1nc(SC(C)C)nc(-c2ccccc2)c1C#N,94.1% (inactive)
10,CC(C)Sc1nc(-c2ccccc2)c(C#N)c(N2CCOCC2)n1,105% (inactive)
11,Cc1cc2nc(C(Cl)Cl)nc(-c3ccc(S(=O)(=O)N(C)C)cc3)n2n1,0.868% (active)
12,CC(=O)c1sc(Nc2cccc(Nc3nc(C)c(C)s3)c2)nc1C,34.2% (inactive)
13,COc1ccc(-c2nc3cc(Cl)c(Cl)cc3n2CC(=O)N=Nc2c(O)[nH]c3ccc(Br)cc23)cc1,80.2% (inactive)
14,O=C(NNc1nc2cc(F)c(F)cc2n2cccc12)c1ncccn1,2.19% (active)
15,O=C(CN1CCN(c2cc(=O)n(-c3ccccc3)c3ccccc23)CC1)Nc1nc(-c2ccccc2)cs1,37.1% (inactive)
16,Cn1cc(-c2nc(N)nnc2-c2c[nH]c3ccc(Br)cc23)c2cc(F)ccc21,75.3% (inactive)
17,COc1cc(CNC(=O)/C=C/c2ccccc2)ccc1OCC(=O)NO,121% (inactive)
18,O=C(CCCCCCN1CC(=O)N2[C@@H](c3ccccc3Br)c3[nH]c4ccccc4c3C[C@H]2C1=O)NO,5.1% (active)
19,CCN(CC)c1ccc2c(c1)Oc1nc(N)c(C#N)c(N)c1C2Sc1ccc(C)cc1 (stereo not given),-24.4% (active)
20,O=C(/C=C/c1ccc(F)cc1)Nc1cccc2cccnc12,93.7% (inactive)

# Source: PubChem BioAssay (NCI)
